# This excerpt belongs to a sample that is enriched for hits.
# Dicer inh – blocks human Dicer maturation of pre-miR-21. AID 1347074. hit rate 6% among 47,000. z-score at 25 µM. Q9UPY3. cat-ELCCA pre-miR-21 Dicer processing, chemiluminescence; hits give high values; in the data active = z-score above about 3, passing the limit was not always enough;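 note: plate controls were vehicle for no effect and no enzyme for full effect; higher signal means more uncleaved substrate so more Dicer inhibition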
# * marks the source's active call; other numbers are inactive results.
SMILES,Dicer inh
C=CCn1c(Sc2ncnc3c2sc2nc(C)cc(C)c23)nnc1-c1ccc(Cl)cc1,0.22
CC1(C)Cc2nc(N3CCOCC3)c(C#N)cc2CO1,4.2*
COC(=O)Cc1ccc(N2C(=O)c3cccnc3C2=O)cc1,-2.3
CN1Cc2sccc2C(c2ccc(O)c(O)c2)C1 (configuration not stated),4.8*
Fc1ccccc1-c1nn2c(Cc3ccccc3)nnc2s1,0.65
COC(=O)C1=C(C)NC2=C(C(=O)CCC2)C1c1ccc(C#Cc2ccccc2)s1 (configuration not stated),3.1*
O=C(O)c1cccc(N2C(=O)C3C4C=CC(CC4)C3C2=O)c1 (configuration not stated),2
Cc1cc(Oc2ccnc3cc(Cl)ccc23)cc(C)c1Cl,-0.76
Cc1ccn2c(=O)c(NC(=O)c3ccc(C(C)(C)C)cc3)cnc2c1,1.9
Cc1cc(S(=O)(=O)c2ccc([N+](=O)[O-])cn2)c(Cl)cc1Cl,-0.85
CN(C)S(=O)(=O)N(CC(=O)Nc1ccc2c(c1)OCO2)c1ccccc1,-1.1
Cc1cc(-c2nnc(SCC(=O)c3ccc(C(C)(C)C)cc3)o2)no1,-1.1
COc1ccccc1C1C(C#N)=C(C)NC2=C1C(=O)CC(c1ccccc1)C2 (configuration not stated),0.45
COc1ccc(OC)c(CN2CCN(Cc3ccco3)CC2)c1,0.34
CCC(C)[C@H](NC(=O)OC(C)(C)c1cc(OC)cc(OC)c1)C(=O)O (some centres not stated),0.08
COC(=O)c1cc(-c2ccc(Cl)cc2)nc2ccc(C)cc12,0.1
CN1CCc2c(sc3c2C(=O)NC(c2cccc(O)c2)N3)C1 (configuration not stated),-0.75
COc1ccc(C(=O)Oc2ccc3c(=O)c(Oc4ccccc4Br)coc3c2)cc1,1.4
Cc1cc(C)nc(N2CCN(c3nc(C)cc(C)n3)CC2)n1,4.2*
CC(C)c1ccc(C2C(C(=O)c3cccs3)=C(O)C(=O)N2CCCN2CCOCC2)cc1 (configuration not stated),1.3
O=C(COC(=O)c1cc2ccccc2cc1OC(=O)c1ccc(Cl)cc1)c1ccc(Cl)cc1,1
O=C1c2oc3ccccc3c(=O)c2C(c2cccc(Cl)c2)N1c1ccccn1 (configuration not stated),0.31
O=C(CSc1nc2ccccc2nc1SCC(=O)N1CCOCC1)N1CCOCC1,1.5
COc1ccc(Oc2ccc([N+](=O)[O-])cc2C(=O)O/N=C(\N)c2ccc(C(F)(F)F)cc2)cc1,-0.47
CC(C)CCC(O)(CCN1CCCCC1)c1ccccc1 (configuration not stated),2.1
SMILES,Dicer inh
COC(=O)c1c(NC(=O)c2ccccc2Br)sc2c1CCC2,1.4
CN1C(=O)C2(/C(=C(/O)c3ccc(Cl)cc3)C(=O)C(=O)N2CCCN2CCOCC2)c2ccccc21 (configuration not stated),10
COC(=O)c1sccc1Oc1ccc(C(F)(F)F)cc1NC(=O)NS(=O)(=O)c1ccc(C)cc1,-0.3
CN(C)c1c(F)cc(C(=O)NC(=O)Nc2nnc(C(F)(F)F)s2)cc1F,-0.95
CN(C)/C=N/S(=O)(=O)c1ccc(-n2nc(C(F)(F)F)cc2-c2cccs2)cc1,-3.1
Clc1cc2nsnc2cc1Cl,0.42
Ic1ccc(I)s1,0.2
O=C(c1cccs1)c1cn(CC(=O)N2CCOCC2)c2ccccc12,0.7
Cc1ccc(N2C(=O)C3C4C=CC(CC4)C3C2=O)c(Br)c1 (configuration not stated),1.3
Cc1c(Cc2c(F)cccc2Cl)c(=O)oc2cc(OC(=O)c3ccco3)ccc12,0.42
CCN(CC)C(=O)/C(C#N)=C/c1cc(O)c(O)c([N+](=O)[O-])c1,3.8*
Cc1ccc(-c2nnc3c4ccccc4c(C)nn23)cc1S(=O)(=O)NCc1ccccc1,2.8
O=C(CSc1nnc(-c2ccco2)o1)Nc1nnc(-c2cccs2)s1,-4.2
O=C(O)c1c[nH]c2c(-c3ccccc3)c(C(F)(F)F)sc2c1=O,4.8*
COc1ccccc1NC(=O)Nc1c(SC)nsc1SC,-0.75
CCCc1ccc(-c2nc(CS(=O)(=O)C(C)(C)C)no2)cc1,-1.1
CS(=O)(=O)/C(C#N)=C/Nc1ccc(OC(F)(F)F)cc1,2.7
N#CC1=C2N=C(N)c3ccccc3N2C2=C(C(=O)CCC2)C1c1ccc(Cl)cc1 (configuration not stated),2
CCOC(=O)c1sc(N2C(=O)c3oc4ccccc4c(=O)c3C2c2ccccc2F)nc1C (configuration not stated),0
NC(=O)COc1ccc(-c2noc(COc3ccc(Br)cc3)n2)cc1,-1.3
Cc1nc2ccccc2n1-c1ccccc1,-1.5
O=C(Cn1c(=O)oc2ccccc21)Nc1nnc(SCc2ccccc2)s1,3*
COc1ccc(-c2cc(NC(=O)Nc3ccccc3C#N)n(-c3ccc(Cl)c(Cl)c3)n2)cc1,0.48
Cc1ccccc1-c1nnc2c3ccccc3c(C)nn12,5*
N#Cc1c(-c2cccnc2)c2c([nH]c1=O)-c1ccccc1SC2,0.62
SMILES,Dicer inh
CCCc1n(CC(O)COc2cccc(OC)c2)c2ccccc2[n+]1C (configuration not stated),-0.34
NN/C(=N\S(=O)(=O)c1ccc(-n2nc(C(F)(F)F)cc2-c2cccs2)cc1)N1CCCC1,-1.8
O=c1nc(SCc2c(Cl)cccc2Cl)nc(-c2ccc(Cl)cc2)[nH]1,5.9*
CNC(=O)Nc1ccccc1NC1=C(C(=O)OC)CSC1,-0.53
Cc1nnc2c(N3CCN(Cc4ccccc4)CC3)nc3ccccc3n12,-0.28
Cc1cc(C)n2c(SC3CCCCC3NS(=O)(=O)c3ccc(Cl)cc3)nnc2n1 (configuration not stated),3.6*
O=C(Nc1cccc(Cl)c1)N1CCc2ccccc2C1,6*
COc1ccc(OC)c(S(=O)(=O)N(C(=O)c2cccnc2)c2ccc3oc(=O)sc3c2)c1,1.4
COc1ccc(Nc2nc(-c3ccccn3)cs2)cc1,6.4*
O=c1cc(C(F)(F)F)nc(C2CC2)[nH]1,-1.2
Cc1c(S(=O)(=O)Nc2ccc(Cl)c(Cl)c2)sc2ccc(Cl)cc12,1.9
Cc1ccc(NC(=S)Nc2ccccc2N)c(C)c1,7*
NC(N)=N/C(N)=N/c1nc(-c2ccccc2)cs1,6.7
CCOC(=O)C1=C(C(=O)OCC)SC(=C2C(=S)C(C)(C)Nc3cc(C)ccc32)S1,0.28
COc1ccc2[nH]c(=O)c(-c3noc(-c4ccncc4)n3)cc2c1,0.53
COc1ccc(NC(=S)Nc2cc3c(c(N)c2C)C(C)(C)CC3(C)C)cc1,0.57
NC(=S)COc1cc(Cl)cc(Cl)c1,1.5
O=C(C1c2ccccc2Oc2ccccc21)N1CCCC1,4*
COC(=O)Cn1cnc2sc(C)c(C)c2c1=O,-3.7
O=C(CS(=O)(=O)c1ccc(C(F)(F)F)cn1)NNC(=O)Nc1ccccc1,0.12
Cc1nc(N2CCN(c3cccc(Cl)c3)CC2)nc2c1C(=O)CC(c1ccco1)C2 (configuration not stated),3*
CCOC(=O)C(=CNNS(=O)(=O)c1cc(C(F)(F)F)cc(C(F)(F)F)c1)C(=O)OCC,-0.88
COc1ccc(/C=C2\CN(C)C/C(=C\c3ccc(OC)cc3)C2=O)cc1,-0.55

# Screening data deposited in PubChem by Center for Chemical Genomics, University of Michigan.
